Compound activity as filed in PubChem BioAssay.
A selection: hits, their analogues and other compounds. The true share with any hit is near 2.5%.
LEDGF integ inh – blockers of LEDGF/p75-dependent integrase strand transfer – biochemical, TR-FRET, high throughput, primary screen. HIV-1 integrase (with human LEDGF/p75). TR-FRET IN-LEDGF/p75 DNA integration, Eu/Cy5. inhibition, % at 3.7 µM. hit rate 0.64% among 370,000. AID 743269, 2014;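 active = inhibition above the screen-wide mean plus 3 SD, cut at about 13% in these data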;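 also: signal is the Cy5 over europium emission ratio at 671 and 618 nm; 0% = plate median of compound wells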
PRMT1 FP inh – PRMT1 methyltransferase inhibitors, primary screen, biochemical, fluorescence polarization; Protein arginine N-methyltransferase 1 (Homo sapiens), Q99873; recombinant PRMT1, activity-based probe fluorescence polarization; inhibition, % at 2.79 µM; hit rate 1.3% among 370,000; AID 652257, 2013;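 active = inhibition above about 21% made by adding two undisclosed values, limit read from the data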
UHRF1 MBD2 ctr – UHRF1 methylated DNA binding inhibitors, primary screen, counter-screen for MBD2 inhibitor project, biochemical, TR-FRET, human UHRF1, single concentration | UHRF1 binding to methylated oligo | inhibition, % at 4.4 µM | hit rate 0.75% among 370,000 | AID 687016, 2013; in the data active = inhibition above about 21%;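 also: UHRF1 SRA domain binding a hemimethylated CpG hairpin DNA probe; 0% = median of test compound wells and 100% = reference inhibitor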
MBD2 inh – inhibitors of MBD2 binding to methylated DNA, primary screen, biochemical, TR-FRET, DNA-binding domain, human. AID 686964, 2013. inhibition, % at 4.4 µM. MBD2 binding to methylated oligonucleotide. hit rate 0.31% among 370,000. Methyl-CpG-binding domain protein 2 (Homo sapiens), Q9UBB5; in the data active = inhibition above about 13%
Target sequence (Q9UBB5 whole entry, looked up, the tested form may be a part): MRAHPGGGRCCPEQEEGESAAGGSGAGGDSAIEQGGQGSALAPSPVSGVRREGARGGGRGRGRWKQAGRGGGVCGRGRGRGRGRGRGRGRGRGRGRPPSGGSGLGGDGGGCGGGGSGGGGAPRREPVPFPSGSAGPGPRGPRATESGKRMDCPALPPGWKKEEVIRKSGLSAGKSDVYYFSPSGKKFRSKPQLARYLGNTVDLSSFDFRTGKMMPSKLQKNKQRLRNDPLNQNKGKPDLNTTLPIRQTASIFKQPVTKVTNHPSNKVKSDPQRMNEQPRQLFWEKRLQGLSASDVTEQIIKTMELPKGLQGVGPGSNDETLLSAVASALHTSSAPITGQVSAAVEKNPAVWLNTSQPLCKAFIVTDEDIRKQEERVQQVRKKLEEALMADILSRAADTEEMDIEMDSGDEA
PRMT1 inh conf – PRMT1 methyltransferase inhibitors, confirmation, biochemical, fluorescence polarization, triplicate | hit rate 42% among 3,300 | recombinant His-PRMT1, activity-based probe fluorescence polarization | shares compounds with PRMT1 FP inh | AID 687036, 2013 | inhibition, % at 2.79 µM;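 active = mean inhibition across replicates above the hit cutoff derived for the earlier primary screen, cut at about 22% in these data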
* hit, by the source's call.

How did O=[N+]([O-])c1cc(S(=O)(=O)N2CCCCC2)ccc1NCCCN1CCOCC1 do in these assays?
LEDGF integ inh: -3; PRMT1 FP inh: -1; UHRF1 MBD2 ctr: -2; MBD2 inh: 4

What do the screens show for `O=C(CSc1nccn(-c2ccc(F)c(Cl)c2)c1=O)NC1CCCC1`?
LEDGF integ inh: 1; PRMT1 FP inh: 32*; UHRF1 MBD2 ctr: -2; MBD2 inh: -1; PRMT1 inh conf: 39*

Results for CCc1cc(C(=O)Nc2ccc(OC)nc2)sc1C ?
LEDGF integ inh: 1; PRMT1 FP inh: 26*; UHRF1 MBD2 ctr: -1; MBD2 inh: -3; PRMT1 inh conf: 7

How did Cc1ccc(Cl)cc1NC(=O)CSC(N)=O do in these assays?
LEDGF integ inh: -1; PRMT1 FP inh: 41*; UHRF1 MBD2 ctr: 0; MBD2 inh: 2; PRMT1 inh conf: 99*

Results for O=C1NC(=O)/C(=C/c2ccc(N3CCOCC3)o2)N1 ?
LEDGF integ inh: -2; PRMT1 FP inh: 6; UHRF1 MBD2 ctr: -2; MBD2 inh: -9

What do the screens show for `O=C(Nc1sc2c(c1-c1nc3ccccc3s1)CCNC2)C(F)(F)F`?
LEDGF integ inh: -3; PRMT1 FP inh: 41*; UHRF1 MBD2 ctr: -57; MBD2 inh: -2; PRMT1 inh conf: 10

How did CC(C)CN(C(=O)CN1C(=O)C2CCCCC2C1=O)c1c(N)n(Cc2ccccc2)c(=O)[nH]c1=O (configuration not stated) do in these assays?
LEDGF integ inh: -1; PRMT1 FP inh: -1; UHRF1 MBD2 ctr: 3; MBD2 inh: 2

What do the screens show for `COCCn1c(=O)sc2ccccc2c1=O`?
LEDGF integ inh: -3; PRMT1 FP inh: 0; UHRF1 MBD2 ctr: 0; MBD2 inh: 1

How did Cc1cc[n+](-c2[nH]c(=O)sc2/C=N/N=C(\[O-])c2ccccc2)cc1C do in these assays?
LEDGF integ inh: -3; PRMT1 FP inh: 62*; UHRF1 MBD2 ctr: -4; MBD2 inh: 1; PRMT1 inh conf: 38*

Results for Cc1ccc(S(=O)(=O)/N=C2/NC(=O)/C(=C\c3ccco3)S2)cc1 ?
LEDGF integ inh: 8; PRMT1 FP inh: 28*; UHRF1 MBD2 ctr: 7; MBD2 inh: -4; PRMT1 inh conf: 6

What do the screens show for `CCOC(=O)C1CCCN(C2CC(=O)N(c3ccc(N4C(=O)CC(N5CCCC(C(=O)OCC)C5)C4=O)cc3)C2=O)C1` (configuration not stated)?
LEDGF integ inh: 1; PRMT1 FP inh: 15; UHRF1 MBD2 ctr: -2; MBD2 inh: -4

How did CN(CCc1ccccn1)C1CC(=O)N(c2ccc(Cl)cc2)C1=O (configuration not stated) do in these assays?
LEDGF integ inh: -2; PRMT1 FP inh: 80*; UHRF1 MBD2 ctr: 5; MBD2 inh: 0; PRMT1 inh conf: 16

How did COc1ccc(CCNC(=O)CCCn2nc(C)c([N+](=O)[O-])c2C)cc1OC do in these assays?
LEDGF integ inh: 0; PRMT1 FP inh: -2; UHRF1 MBD2 ctr: -1; MBD2 inh: -1

What do the screens show for `CN(Cc1ccccc1)c1cc2c(c3c1ccn3C)C1CCC2O1` (configuration not stated)?
LEDGF integ inh: -2; PRMT1 FP inh: -1; UHRF1 MBD2 ctr: 0; MBD2 inh: -8

How did CCOC(=O)[C@]12CCC=C1N(Cc1ccccc1)C(=O)[C@H](CC(=O)NCC1CCCCC1)C2 do in these assays?
LEDGF integ inh: -2; PRMT1 FP inh: 2; UHRF1 MBD2 ctr: 3; MBD2 inh: 6

How did COc1ccc(CCC(=O)N2CCN(c3cccc(C)c3C)CC2)cc1 do in these assays?
LEDGF integ inh: 1; PRMT1 FP inh: 0; UHRF1 MBD2 ctr: 1; MBD2 inh: 1

Results for O=C(NCc1ccco1)c1ccc(-c2ccc3nccn3c2)cc1 ?
LEDGF integ inh: 3; PRMT1 FP inh: 5; UHRF1 MBD2 ctr: -3; MBD2 inh: -5

What do the screens show for `COC(=O)C1CSc2[nH]c(=O)sc2C1c1ccccc1` (configuration not stated)?
LEDGF integ inh: 3; PRMT1 FP inh: 46*; UHRF1 MBD2 ctr: -1; MBD2 inh: -9; PRMT1 inh conf: 26*

Results for Cc1ccc(NCCC(=O)c2cccc([N+](=O)[O-])c2)cc1 ?
LEDGF integ inh: 0; PRMT1 FP inh: 33*; UHRF1 MBD2 ctr: -4; MBD2 inh: 2; PRMT1 inh conf: 54*

What do the screens show for `Nc1ccc2nc(-c3ccccc3)cnc2c1`?
LEDGF integ inh: -4; PRMT1 FP inh: 31*; UHRF1 MBD2 ctr: -11; MBD2 inh: -6; PRMT1 inh conf: 33*

Results for O=S(=O)(c1ccc(Cl)cc1)N1CCSC1c1ccco1 (configuration not stated) ?
LEDGF integ inh: 2; PRMT1 FP inh: 2; UHRF1 MBD2 ctr: 2; MBD2 inh: -2

How did CCOc1ccc(/C=C/C2=Cc3c(sc(NC(=O)CSc4n[nH]c(N)n4)c3C#N)C(C)(C)C2)cc1 do in these assays?
LEDGF integ inh: 6; PRMT1 FP inh: 33*; UHRF1 MBD2 ctr: 1; MBD2 inh: -3; PRMT1 inh conf: 9

How did CN(Cc1ccccc1)C(=O)c1cccc(NC(=O)Cc2ccc(NC(=O)C3CCCN(C(=O)C4CCCC4)C3)cc2)c1 (configuration not stated) do in these assays?
LEDGF integ inh: 1; PRMT1 FP inh: -2; UHRF1 MBD2 ctr: -1; MBD2 inh: -4

What do the screens show for `O=[N+]([O-])c1cccc(C(=S)N2CCN(c3ccccc3)CC2)c1`?
LEDGF integ inh: 2; PRMT1 FP inh: 35*; UHRF1 MBD2 ctr: -3; MBD2 inh: -7; PRMT1 inh conf: 7

What do the screens show for `CCOc1ccc(N2C(=O)C3Sc4[nH]c(=O)sc4C(/C=C/c4ccccc4)C3C2=O)cc1` (configuration not stated)?
LEDGF integ inh: -3; PRMT1 FP inh: 27*; UHRF1 MBD2 ctr: -1; MBD2 inh: 1; PRMT1 inh conf: 3

What do the screens show for `COc1ccccc1Cc1c(-c2ccc(Cl)cc2)nc2ccc(Br)cn12`?
LEDGF integ inh: -2; PRMT1 FP inh: 2; UHRF1 MBD2 ctr: 3; MBD2 inh: -7

What do the screens show for `CC(=Nc1ccccc1O)c1sc2ccccc2c1O`?
LEDGF integ inh: -5; PRMT1 FP inh: 34*; UHRF1 MBD2 ctr: -2; MBD2 inh: 0; PRMT1 inh conf: 25*

Results for COc1c(O)cccc1[C@@H](O)C1CCN(CCc2ccc(F)cc2)CC1 ?
LEDGF integ inh: -1; PRMT1 FP inh: 36*; UHRF1 MBD2 ctr: 1; MBD2 inh: 4; PRMT1 inh conf: -2

Results for O=C(Nc1ccc(Nc2ccccc2)cc1)c1ccc(Cl)cc1 ?
LEDGF integ inh: -1; PRMT1 FP inh: -2; UHRF1 MBD2 ctr: -1; MBD2 inh: 3

Results for CN(C)C(CNC(=O)c1cccc(S(=O)(=O)Nc2ccc(SC(F)F)cc2)c1)c1ccccc1 (configuration not stated) ?
LEDGF integ inh: -9; PRMT1 FP inh: 44*; UHRF1 MBD2 ctr: 3; MBD2 inh: -1; PRMT1 inh conf: 62*
